Legend:
Conditions in all cases: concentration: 1 μM, replicates: in singlicate; n = 1
[1] = system: PIM1
[2] = system: PIM2
[3] = system: PIM3
[4] = system: PIP5K1A
[5] = system: PIP5K1C
[6] = system: PIP5K2B
[7] = system: T1, PIP5K2C
T1 construct: gene PIP4K2C

[8] = system: T2, PKAC-alpha
T2 construct: gene PRKACA

[9] = system: T3, PKAC-beta
T3 construct: gene PRKACB

[10] = system: PKMYT1
[11] = system: PKN1
[12] = system: PKN2
[13] = system: PLK1
[14] = system: PLK2
[15] = system: PLK3
[16] = system: PLK4
[17] = system: PRKCD
[18] = system: PRKCE
[19] = system: PRKCH
[20] = system: PRKCI
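Also: KINOMEscan kinase panel screen.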

SMILES | %Inh [1] | %Inh [2] | %Inh [3] | %Inh [4] | %Inh [5] | %Inh [6] | %Inh [7] | %Inh [8] | %Inh [9] | %Inh [10] | %Inh [11] | %Inh [12] | %Inh [13] | %Inh [14] | %Inh [15] | %Inh [16] | %Inh [17] | %Inh [18] | %Inh [19] | %Inh [20]
O=C(Nc1n[nH]c2nc(-c3nccs3)c(Br)cc12)C1CCCC1 [SB-742609] | 0% | 0% | 0% | 0% | 36% | 0% | 0% | 0% | 0% | 14% | 0% | 0% | 0% | 0% | 0% | 0% | 5% | 0% | 2% | 12%
Cc1ccccc1-n1cnc2c(N)ncnc21 [SKF-97510] | 0% | 0% | 2% | 0% | 0% | 0% | 0% | 10% | 0% | 0% | 0% | 0% | 0% | 0% | 0% | 0% | 0% | 0% | 0% | 0%
Fc1cccc(COc2nnc(-c3ccc4c(c3)CCO4)o2)c1 | 11% | 8% | 0% | 31% | 6% | 29% | 10% | 0% | 0% | 11% | 0% | 0% | 0% | 9% | 11% | 12% | 12% | 0% | 0% | 0%
COC(=O)c1c(-c2ccccc2)c2cc(C(=O)O)ccc2c(=O)n1Cc1ccccc1 | 0% | 0% | 0% | 18% | 17% | 22% | 13% | 0% | 24% | 0% | 0% | 0% | 0% | 12% | 0% | 11% | 0% | 0% | 4% | 0%
NC(=O)c1nnc2ccccc2c1N | 1% | 0% | 0% | 0% | 38% | 0% | 13% | 13% | 16% | 15% | 1% | 38% | 28% | 8% | 10% | 19% | 0% | 15% | 0% | 28%
O=c1cc(N2CCOCC2)nc2n(Cc3cccc(Cl)c3Cl)ccn12 [GSK2286295] | 4% | 0% | 5% | 0% | 16% | 2% | 0% | 16% | 5% | 2% | 0% | 0% | 10% | 0% | 0% | 0% | 0% | 0% | 20% | 48%
Fc1cc(Cl)ccc1Nc1ccnc2cc(I)ccc12 [GW551191] | 22% | 0% | 6% | 0% | 30% | 0% | 10% | 0% | 0% | 1% | 17% | 0% | 0% | 0% | 0% | 1% | 0% | 10% | 2% | 16%
Cc1ccc(-c2cc(-c3c[nH]nc3-c3ccccn3)ccn2)cc1 [GW684088] | 20% | 0% | 2% | 50% | 71% | 8% | 67% | 30% | 0% | 0% | 0% | 0% | 0% | 0% | 0% | 0% | 0% | 16% | 0% | 12%

From article PMC5540273 (PLoS ONE, 2017)
